Bioassay records from PubChem.
Rows were chosen to be rich in hits. Some 0.95% of all compounds tested hit in one or more screens of this group.
Giardia FBPA inh: Giardia lamblia aldolase inhibition. A8B2U2. purified Giardia FBPA. Potency, µM (top dose mostly 59.6 µM), for inactives: at the highest dose activity, negative = inhibition, most hits filed as inhibitors. 290,000 compounds, 0.71% hits. AID 2451; note: nearly all actives have a fitted effect of over 55% in size
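Giardia FBPA (40 nM reagent) was preincubated 10 min at RT with compound (up to 57.5 uM final), then substrate plus GAPDH/TPI/NAD/arsenate coupling system with diaphorase/resazurin was added; resorufin fluorescence (525/598 nm) was read after 20 min.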
RE007 growth inh: less growth of the S. pombe RE007 Vpr strain; 360,000 compounds, 0.21% hits; Potency, µM (top dose mostly 92.2 µM), for inactives: at the highest dose activity change, negative = less growth, usual class: inhibitors; S. pombe RE007 Vpr strain, BacTiter-Glo ATP luminescence, 24 h; active = well fitted falling curve with a large enough effect; inconclusive = small, poorly fitted or top-dose-only effect; inactive = no such curve, though single readings can be large or run the other way; note: nearly all actives have a fitted effect of over 50% in size
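Fission yeast strain RE007, carrying one chromosomally integrated HIV-1 vpr copy, was seeded at OD 0.01 in PMG+AL medium with 23 nL pinned compound. After 24 h at 30 °C and 99% humidity, viability was read by BacTiter-Glo luminescence.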
LmPK inhibitor: blocks Leishmania mexicana pyruvate kinase activity; Q27686; purified LmPK, Kinase-Glo ATP luminescence, 1 h; Potency, µM (highest dose often 57.5 µM), for inactives: top-dose activity change, negative = inhibition, usual class: inhibitors; 290,000 compounds, 0.37% hits; AID 1721
Target sequence (Q27686 whole entry, looked up): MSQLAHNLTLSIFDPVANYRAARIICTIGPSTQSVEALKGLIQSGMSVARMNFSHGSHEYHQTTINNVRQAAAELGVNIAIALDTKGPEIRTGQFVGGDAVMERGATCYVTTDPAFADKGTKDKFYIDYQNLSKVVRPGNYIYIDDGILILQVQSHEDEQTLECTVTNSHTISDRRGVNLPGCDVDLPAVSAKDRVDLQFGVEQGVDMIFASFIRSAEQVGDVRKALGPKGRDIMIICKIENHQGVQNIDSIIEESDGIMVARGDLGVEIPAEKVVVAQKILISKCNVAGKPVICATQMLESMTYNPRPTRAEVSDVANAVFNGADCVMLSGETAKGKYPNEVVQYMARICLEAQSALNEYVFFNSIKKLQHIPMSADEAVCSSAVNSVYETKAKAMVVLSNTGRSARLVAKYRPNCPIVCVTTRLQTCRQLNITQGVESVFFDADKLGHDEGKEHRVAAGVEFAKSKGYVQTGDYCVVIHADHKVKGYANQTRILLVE
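Screened at intermediate enzyme activity to detect both inhibitors and activators: LmPK at 0.1 nM, with a 0.5 nM enzyme column as activation reference. PEP 0.5 mM, ADP 0.1 mM; ATP detected by luminescence after 1 h.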
Tb PYK inh: T. brucei pyruvate kinase inhibition. TbPYK enzyme, Kinase-Glo Plus ATP luminescence, 45 min. Q57TT1. 410,000 compounds, 0.12% hits. Potency, µM (highest dose often 76.8 µM), for the others: top-dose activity, negative = inhibition, actives largely listed as inhibitors. AID 624173; note: nearly all actives have a fitted effect of over 50% in size
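T. brucei PYK with substrate was exposed to pin-transferred compounds across a concentration series, then started with 130 uM ADP (final). After 45 min at room temperature, Kinase-Glo Plus luminescence was read, normalized and curve-fitted.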
* = called active by the depositor; [ ] = remark or other dose. Unless noted, calls come from the whole dose curve; as a rule, active = well fitted curve in the direction sought with a large enough effect; inconclusive = small, poorly fitted or top-dose-only effect, or another doubt; inactive = no such curve, though single readings can be large; an effect the other way counts as inactive or inconclusive. % is set by controls: 0 for no effect and ±100 for the full control effect; potency is the fitted concentration of half-maximal effect.

Nc1ccc2ncccc2c1 was read as Giardia FBPA inh 2.23µM*, RE007 growth inh -3.7%, LmPK inhibitor -10.2% and Tb PYK inh -28.1%.
Screening CCc1ccc(NC(=O)CSc2nccn2-c2cccc(C)c2C)cc1 returned Tb PYK inh -7.8%.
For Cc1nonc1C(=O)N/N=C/c1ccncc1 the results were Giardia FBPA inh -1.3%, RE007 growth inh -6.2%, LmPK inhibitor 15.8µM* and Tb PYK inh 3.7%.
Screening COc1ccc(CNC(=O)CCc2nc3cccnc3n2Cc2ccccc2)cc1 returned Tb PYK inh -15.9%.
`CCc1ccc(CN2CCN(Cc3ccc(SC)cc3)CC2)cc1` gave Giardia FBPA inh 17.7µM*, RE007 growth inh 6.2%, LmPK inhibitor -6.3% and Tb PYK inh 18.8%.
O=C1O[C@H]2[C@@H](OC(O)[C@@H]2O)[C@H]1O (stereo not given in full) was read as Tb PYK inh -6.4%.
`O=C(CCNc1ccc(Br)cc1)c1cccc([N+](=O)[O-])c1` gave Giardia FBPA inh -2.1%, RE007 growth inh inconclusive, LmPK inhibitor -0.2% and Tb PYK inh -17.7%.
For CC1CCN(c2ccc(-c3nc(C(C)C)no3)cc2[N+](=O)[O-])CC1 the results were Tb PYK inh 0.5%.
Screening Cc1ccc(Nc2ncnc3c2nc2n3CCCC2)c(Br)c1 returned Tb PYK inh -2.2%.
c1ccc(-c2ccccn2)nc1 was read as Giardia FBPA inh inconclusive, RE007 growth inh 18.0%[18.4 µM], LmPK inhibitor 1.0% and Tb PYK inh -1.4%.
O=C(C1CC1)N1CCc2cc(Br)cc(S(=O)(=O)Nc3ccc(C(F)(F)F)cc3)c21 was read as Tb PYK inh 4.6%.
For NC(=O)c1ccc(N=Cc2ccc([N+](=O)[O-])s2)cc1 the results were Giardia FBPA inh inconclusive, RE007 growth inh 39.8µM*, LmPK inhibitor 1.1% and Tb PYK inh -14.2%.
Brc1ccc(-c2nc3ccccc3s2)s1 was read as Giardia FBPA inh -1.8%, RE007 growth inh inconclusive, LmPK inhibitor 28.2µM* and Tb PYK inh 2.6%.
Screening Cc1ccc(Nc2c(-c3cccnc3)nc3ccc(Cl)cn23)cc1 returned Tb PYK inh 0.2%.
Screening Cc1ccc(-n2c(Cl)c(Cl)nc(Cl)c2=O)cc1 returned Giardia FBPA inh 1.1%, RE007 growth inh 10µM*, LmPK inhibitor -2.1% and Tb PYK inh 3.6%.
Screening COc1ccc(C(=O)/C=C/Nc2cc(C)ccn2)cc1 returned Giardia FBPA inh -8.1%, RE007 growth inh -12.8%, LmPK inhibitor 12.6µM* and Tb PYK inh -27.1%.
Screening CC1=C(C#N)C(=O)NC(=O)/C1=C\c1ccc(-c2cc(C)c(C)cc2[N+](=O)[O-])o1 returned Giardia FBPA inh inconclusive, RE007 growth inh inconclusive, LmPK inhibitor 1.4% and Tb PYK inh -25.8%.
`Cc1ccc(C(=O)O/N=C(\N)c2ccccn2)c(Cl)c1` gave Giardia FBPA inh 9.4%, RE007 growth inh 12.6µM*, LmPK inhibitor inconclusive and Tb PYK inh 14.1µM*.
Screening COc1ccc(/C(N)=N/OC(=O)c2ccco2)cc1 returned Giardia FBPA inh 0.4%, RE007 growth inh -22.3%, LmPK inhibitor 11.2µM* and Tb PYK inh -19.6%.
For Cc1cc(C)c2oc(-c3cc(NC(=O)Cc4ccccc4)ccc3Cl)nc2c1 the results were Tb PYK inh 2.6%.
CC1CN(Cc2c(O)ccc3c2oc(=O)c2ccccc23)CC(C)O1 (stereo not given) was read as Giardia FBPA inh 15.8µM*, RE007 growth inh 4.7%, LmPK inhibitor -1.4% and Tb PYK inh inconclusive.
`COc1cc(/C=C/c2sc3ccccc3[n+]2CCCS(=O)(=O)[O-])ccc1O` gave Giardia FBPA inh inconclusive, RE007 growth inh inconclusive, LmPK inhibitor 15.8µM* and Tb PYK inh inconclusive.
COC1=C(OC)C(=O)C(CCCCCCCCCCO)=C(C)C1=O was read as Giardia FBPA inh 4.46µM*, LmPK inhibitor 15.3% and Tb PYK inh 10.2%.
`COc1ccc(C2=CC(=O)C=CC2=O)cc1` gave Giardia FBPA inh 15.8µM* and LmPK inhibitor 2.51µM*.
Cn1c(=S)c2[nH]c(SCCN)nc2n(C)c1=O was read as RE007 growth inh -18.7% and Tb PYK inh -11.3%.
`N/C(=N\OC(=O)c1ccc([N+](=O)[O-])cc1Cl)c1ccccn1` gave Giardia FBPA inh 21.1%, RE007 growth inh -0.9%, LmPK inhibitor 17.8µM* and Tb PYK inh inconclusive.
For COc1ccc(C(=O)c2no[n+]([O-])c2C(=O)c2ccc(OC)cc2)cc1 the results were Giardia FBPA inh inconclusive, RE007 growth inh inconclusive, LmPK inhibitor 8.5% and Tb PYK inh -11.0%.
For O=C(CCNc1ccc(F)cc1)c1cccc([N+](=O)[O-])c1 the results were Giardia FBPA inh 17.8%, RE007 growth inh 17.8µM*, LmPK inhibitor 5.7% and Tb PYK inh -6.3%.
For Cc1cccc(Nc2n[nH]c(=S)s2)c1C the results were Giardia FBPA inh -14.4%, RE007 growth inh 0.7%, LmPK inhibitor -2.7% and Tb PYK inh inconclusive.
`CNc1ccc(Cl)nn1` gave Giardia FBPA inh -1.7%, RE007 growth inh 7.4%, LmPK inhibitor -3.8% and Tb PYK inh 1.7%.
`COC(=O)[C@H](C)NC(=O)Nc1ccc(S(N)(=O)=O)cc1` gave Giardia FBPA inh 3.5%, RE007 growth inh 0.0%, LmPK inhibitor -3.2% and Tb PYK inh -9.4%.
`COc1ccc2c(c1OC)C(=O)N(c1cccc(C)c1)C2` gave Giardia FBPA inh 1.2%, RE007 growth inh -12.2%, LmPK inhibitor 14.1µM* and Tb PYK inh -15.9%.
Nc1c(CC(=O)O)cccc1C(=O)c1ccc(Br)cc1 was read as Tb PYK inh 1.0%.
Screening O=C(/C=C/Nc1cccc(O)c1)c1ccccc1 returned Giardia FBPA inh -2.3%, RE007 growth inh 0.8%, LmPK inhibitor 14.1µM* and Tb PYK inh -11.7%.
For Oc1cc(-c2ccccc2)c2ccccc2c1 the results were Giardia FBPA inh 5.61µM*, RE007 growth inh inconclusive, LmPK inhibitor -1.3% and Tb PYK inh 1.0%.
`CC(C)c1ccc(Nc2ncnc3onc(-c4ccc(F)cc4)c23)cc1` gave Tb PYK inh 0.8%.
Cc1ccc(-c2nnc(-c3cccs3)o2)cc1 was read as Giardia FBPA inh -0.9%, RE007 growth inh 20µM*, LmPK inhibitor inconclusive and Tb PYK inh -0.3%.
For CCCOc1ccc(C(=O)NC(=S)Nc2nc3ccc(C)cc3s2)cc1 the results were Giardia FBPA inh 3.7% and LmPK inhibitor -0.8%.
Screening O=C1C=CC(=O)N1c1cccc(-c2ccccc2)c1 returned Giardia FBPA inh -6.9%, RE007 growth inh 2.51µM*, LmPK inhibitor inconclusive and Tb PYK inh 5.01µM*.
